Data as given in PubChem BioAssay (NCI).
This is part of a sample that, as a whole, favours compounds with a hit. Of some 79,000 tested, about 15% had one in any assay. Calls of active or inactive are those of the source. Rule as the data show it: active = growth inhibition above about 70%; inactive = the rest.

Experiment: NCI Yeast Anticancer Drug Screen. Data for the sgs1 mgt1 strain (AID 161);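 also: 0% = growth of cultures given vehicle only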
Settings: S. cerevisiae sgs1 mgt1 strain, at 50.0 µM, stronger effect = higher value
Description: Growth inhibition of yeast strains with defined genetic alterations is measured as a screen for potential anti-cancer activity. Selected strains with alterations in DNA damage repair or cell cycle control were exposed to compounds and growth inhibition was measured relative to vehicle treated controls. The strain used in this assay is sgs1 mgt1

Row | SMILES | growth inhibition
1 | COC(=O)c1nc2c(N)nc(-c3ccccc3)nc2nc1N | 23.1% (inactive)
2 | CC(=O)CC(SCCSCCSC(CC(C)=O)c1ccccc1)c1ccccc1 (stereo not given) | 5.05% (inactive)
3 | CC1CCc2ccccc2N1C(=O)c1cccc([N+](=O)[O-])c1C(=O)O (stereo not given) | 27.4% (inactive)
4 | COc1cc(NC(C)=O)c2[nH]c3c(C)cc(NC(C)=O)c(C)c3c2c1 | -67.2% (inactive)
5 | CCC(C(=O)O)C(=O)O | -23.7% (inactive)
6 | COc1ccc2c(c1)N(CC(C)CN(C)C)c1ccccc1S2 (stereo not given) | -0.95% (inactive)
7 | CC(C)CC(NC(=O)OC(C)(C)C)C(=O)NC(Cc1c[nH]c2ccccc12)C(=O)NN (stereo not given) | 29.4% (inactive)
8 | CCC(=N)C(c1ccccc1)(c1ccccc1)C(C)CN(C)C (stereo not given) | -2.4% (inactive)
9 | COC(=O)C1=C(C)N(NC(=O)Nc2ccccc2)C2(N)N(NC(=O)Nc3ccccc3)C(C)=C(C(=O)OC)C12C(=O)OC (stereo not given) | 3.55% (inactive)
10 | CCOC(=O)CON | -7.45% (inactive)
11 | COc1ccc2ccc3cccnc3c2n1 | 40.9% (inactive)
12 | C=C(CN(CC)CC)C1(c2ccccc2)CC2(CCCC2)C(=O)O1 (stereo not given) | 1.15% (inactive)
13 | CC1=CCC(C(C)(C)NC(=O)c2ccccc2)C/C1=N/O (stereo not given) | -60.3% (inactive)
14 | COc1cc2c(cc1OC)[C@H]1C(COC(=O)c3ccccc3)CSC(=Nc3ccccc3)N1CC2 (stereo not given in full) | 36% (inactive)
15 | COC(=S)SSC(=S)NCCN(CCNC(=S)SSC(=S)OC)C(=S)SSC(=S)OC | -2.65% (inactive)
16 | CCC1(C)CCC(C)(CC)c2cc(C)ccc21 (stereo not given) | -6.95% (inactive)
17 | COc1cc(C2c3cc4c(cc3[C@@H](OC3OC5CO[C@@H](C)OC5C(O)C3O)[C@H]3COC(=O)C23)OCO4)cc(OC)c1OC (stereo not given in full) | -21.9% (inactive)
18 | N#C/C(=C\NC(N)=S)c1nc2ccccc2s1 | -15.8% (inactive)
19 | CCOC(=O)C(C(C)=O)C(c1ccc(N(C)C)cc1)C(C(C)=O)C(=O)OCC (stereo not given) | 7.75% (inactive)
20 | O=[N+]([O-])c1ccc(Br)cc1 | 17.7% (inactive)

Row | SMILES | growth inhibition
21 | CS(=O)(=O)OCC(CCl)(CCl)CCl | 0.15% (inactive)
22 | c1ccc(-c2nc3ccccc3nc2-c2ccc(-c3nc4ccccc4nc3-c3ccccc3)cc2)cc1 | -9% (inactive)
23 | CCCCCCCCCCCCCCOc1ccc(OCCCCCCCCC)cc1 | 24.1% (inactive)
24 | Cc1nccnc1N1CCCCC1 | -5.8% (inactive)
25 | O=c1oc2ccc(Cl)cc2c(OCCO)c1Cl | -4.45% (inactive)
26 | CC(=O)CCn1c(=S)sc2ccccc21 | 59.5% (inactive)
27 | S=c1[nH]c2ccccc2nc1NCc1ccccc1 | 2.15% (inactive)
28 | C(=C1/NC(c2ccccc2)=Nc2ccccc21)/c1ccccc1 | 10.9% (inactive)
29 | C[n+]1cccc(C(=O)c2ccccc2)c1 | 0.65% (inactive)
30 | Cc1ccc([N+](=O)[O-])cc1NC(=O)NCCO | -6.3% (inactive)
31 | OCC(O)COc1ccc(OCc2ccccc2)cc1 (stereo not given) | -3.4% (inactive)
32 | O=c1[nH]cc(SSc2c[nH]c(=O)[nH]c2=O)c(=O)[nH]1 | 4.2% (inactive)
33 | N#Cc1ccc(CC(O)(c2ccccc2)c2ccccc2)cc1 | -1.3% (inactive)
34 | C=C1CN=C(Nc2ccc(F)cc2F)S1 | -14.6% (inactive)
35 | Oc1ccc2ccccc2c1 | -14.8% (inactive)
36 | CCOc1cccc(C=Nc2ccccc2SSc2ccccc2N=Cc2cccc(OCC)c2O)c1O | 61.5% (inactive)
37 | O=C1CN(C(=O)Nc2ccccc2)c2ccccc2N1 | -8.3% (inactive)
38 | CCN(/N=C1\CC2C=CCN(C2)C(=O)Cc2c1[nH]c1ccccc21)S(=O)(=O)c1ccc(C)cc1 (stereo not given) | 39.2% (inactive)
39 | Cc1ccc2c(c1)C(c1ccccc1)(c1ccccc1)N(c1ccccc1)S2(=O)=O | 64.7% (inactive)
40 | CC(=O)CC(=O)Nc1cccc(O)c1 | -14.9% (inactive)
